Results on ten compounds are retold here after article PMC5540273 (PLoS ONE, 2017).

Some test systems named below: PIK3C2G; PIK3CA; PIK3CB; PIK3CD; PIK3CG; PIKFYVE; PIM1; PIM2; PIM3; PIP5K1A; PIP5K1C; PIP5K2B; PKMYT1; PKN1; PKN2; PLK1.
Conditions in all cases: concentration: 1 μM,replicates: in singlicate; n = 1
Another assay concerns T1, PIK4CB.
T1 construct: gene PI4KB

The subject of the next assay is T2, PIP5K2C.
T2 construct: gene PIP4K2C

The next assay relates to T3, PKAC-alpha.
T3 construct: gene PRKACA

The next assay relates to T4, PKAC-beta.
T4 construct: gene PRKACB
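Also: KINOMEscan kinase panel screen.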

In the case of `CCn1c(-c2nonc2N)nc2c(C#CC(C)(C)O)nc(OCCN)cc21.Cl.Cl` [GSK902056], the “%Inh” value in the assay with PIK3C2G is on record as 0%; in the assay with PIK3CA, 0%; with PIK3CB, 0%; in the assay with PIK3CD it was 5%; in the assay with PIK3CG, 0%; in the assay on PIK4CB, 9%. Also, the “%Inh” value is reported as 19% in the assay on PIKFYVE; 25% in the assay on PIM1; 0% with PIM2; 11% in the assay on PIM3; 1% with PIP5K1A; 86% in the assay with PIP5K1C. For the same compound, the “%Inh” value with PIP5K2B is given as 9%; in the assay on PIP5K2C, 13%; with PKAC-alpha, 67%; in the assay with PKAC-beta it was 81%; in the assay with PKMYT1, 8%; in the assay with PKN1 it was 8%. The “%Inh” value with PKN2 and in the assay on PLK1 was 0% each time.

Turning to `CN(C)CC(O)COc1ccc(Nc2nccc(-c3cnn4nc(N5CCOCC5)ccc34)n2)cc1` (stereo not drawn) [GW767488], the “%Inh” value with PIK3C2G is on record as 20%; with PIK3CA it was 33%; in the assay on PIK3CB it was 35%; in the assay with PIK3CD it was 37%; in the assay on PIK3CG, 63%; with PIK4CB it was 46%. The “%Inh” value in the assay on PIKFYVE came out at 68%; in the assay on PIM1 it was 15%; in the assay on PIM2 it was 0%; in the assay on PIM3 it was 35%; in the assay with PIP5K1A, 37%; in the assay with PIP5K1C it was 24%. Also, the “%Inh” value is given as 77% in the assay on PIP5K2B; 82% in the assay on PIP5K2C; 0% in the assay with PKAC-alpha; 0% with PKAC-beta; 9% in the assay on PKMYT1; 13% with PKN1. Also, the results for the “%Inh” value in the assay on PKN2 and in the assay with PLK1 were 38% and 37%, respectively.

Take `C[C@@H]1CCN(C(=O)CC#N)C[C@@H]1N(C)c1ncnc2[nH]ccc12`: the “%Inh” value in the assay on PIK3C2G, in the assay on PIK3CA, in the assay on PIK3CB, with PIK3CD, in the assay with PIK3CG and with PIK4CB was 0% throughout. Besides, the “%Inh” value was found to be 36% in the assay on PIKFYVE; 0% in the assay on PIM1; 0% in the assay with PIM2; 0% in the assay with PIM3; 0% in the assay on PIP5K1A; 0% with PIP5K1C. In addition, the “%Inh” value in the assay on PIP5K2B is 0%; with PIP5K2C, 0%; in the assay with PKAC-alpha it was 0%; in the assay with PKAC-beta it was 0%; with PKMYT1, 20%; in the assay with PLK1, 0%.

As to `C[C@@H](Oc1cc(-c2cnn(C3CCNCC3)c2)cnc1N)c1c(Cl)ccc(F)c1Cl`, the “%Inh” value in the assay with PIK3C2G is listed as 8%; in the assay with PIK3CA it was 14%; with PIK3CB, 18%; in the assay on PIK3CD, 0%; with PIK3CG, 9%; with PIK4CB, 3%. Moreover, the “%Inh” value with PIKFYVE came out at 5%; in the assay on PIM1, 0%; in the assay with PIM2, 0%; with PIM3, 3%; in the assay with PIP5K1A, 0%; in the assay on PIP5K1C it was 0%. In addition, the “%Inh” value in the assay with PIP5K2B was found to be 79%; with PIP5K2C, 0%; in the assay with PKAC-alpha, 0%; in the assay on PKAC-beta it was 0%; with PKMYT1, 0%; in the assay on PKN1, 2%. Moreover, the “%Inh” value in the assay with PKN2 and in the assay with PLK1 was 0% each time.

For `Cc1ccc(-n2nc(C(C)(C)C)cc2NC(=O)Nc2ccc(OCCN3CCOCC3)c3ccccc23)cc1` [GW839464], the “%Inh” value in the assay with PIK3C2G, in the assay on PIK3CA, in the assay with PIK3CB, in the assay with PIK3CD, in the assay with PIK3CG and in the assay with PIK4CB was 0% throughout. Further, the “%Inh” value in the assay with PIKFYVE is on record as 0%; in the assay with PIM1 it was 0%; in the assay on PIM2, 9%; with PIM3, 0%; in the assay with PIP5K1A it was 0%; with PIP5K1C it was 37%. Also, the “%Inh” value is reported as 23% with PIP5K2B; 19% with PIP5K2C; 0% with PKAC-alpha; 34% in the assay on PKAC-beta; 21% in the assay with PKMYT1; 100% in the assay with PKN1. The “%Inh” value with PKN2 stood at 0%; with PLK1 it was 24%.

Regarding `O=C(NCCCN1CCOC1=O)c1cnc(NCc2cc(Cl)ccc2Cl)nc1NC1CCCC1`, the “%Inh” value was determined as 8% in the assay on PIK3C2G; 0% with PIK3CA; 2% in the assay with PIK3CB; 0% with PIK3CD; 0% in the assay with PIK3CG; 12% with PIK4CB. Moreover, the “%Inh” value with PIKFYVE amounted to 36%; with PIM1 it was 9%; in the assay with PIM2 it was 16%; in the assay with PIM3 it was 10%; in the assay on PIP5K1A, 0%; with PIP5K1C, 39%. Besides, the “%Inh” value in the assay with PIP5K2B came out at 0%; in the assay on PIP5K2C, 7%; in the assay with PKAC-alpha, 4%; in the assay on PKAC-beta, 6%; with PKMYT1 it was 27%; in the assay with PKN1, 0%. Besides, the “%Inh” value turned out to be 10% in the assay with PKN2 and 0% with PLK1.

For `Nc1nc(Nc2ccccc2)cc(-c2ccc3c(N)n[nH]c3c2)n1` [GSK2225749], the “%Inh” value with PIK3C2G was determined as 20%; with PIK3CA it was 0%; in the assay with PIK3CB, 0%; in the assay with PIK3CD it was 22%; in the assay with PIK3CG, 0%; in the assay on PIK4CB, 15%. Also, the “%Inh” value is listed as 27% in the assay with PIKFYVE; 12% in the assay on PIM1; 0% in the assay with PIM2; 0% in the assay on PIM3; 46% in the assay with PIP5K1A; 82% in the assay on PIP5K1C. The “%Inh” value with PIP5K2B stood at 38%; in the assay with PIP5K2C it was 61%; in the assay on PKAC-alpha, 0%; in the assay with PKAC-beta it was 0%; in the assay on PKMYT1, 0%; in the assay on PKN1, 50%. The “%Inh” value with PKN2 and in the assay with PLK1 was 0% each time.

For `Cc1cc(C(=O)Nc2ccc(Oc3ccc4nc(NC(=O)C5CC5)cn4n3)cc2)nn1-c1ccccc1`, the “%Inh” value with PIK3C2G was 2%; in the assay on PIK3CA, 0%; with PIK3CB, 0%; in the assay with PIK3CD, 0%; in the assay with PIK3CG, 0%; with PIK4CB, 0%. Besides, the “%Inh” value stood at 1% with PIKFYVE; 2% in the assay on PIM1; 2% in the assay on PIM2; 0% with PIM3; 3% in the assay on PIP5K1A; 27% in the assay on PIP5K1C. The “%Inh” value is 50% in the assay on PIP5K2B; 22% in the assay with PIP5K2C; 0% in the assay with PKAC-alpha; 21% in the assay on PKAC-beta; 0% with PKMYT1; 0% with PKN1. Also, the results for the “%Inh” value in the assay with PKN2 and in the assay on PLK1 were 11% and 0%, respectively.

For the compound `Cl.Cl.NC[C@H](Cc1ccc(C(F)(F)F)cc1)NC(=O)c1cc(Br)c(-c2ccnc3[nH]ccc23)s1` [GSK1487252], the “%Inh” value with PIK3C2G came out at 61%; in the assay with PIK3CA, 0%; in the assay with PIK3CB, 0%; in the assay with PIK3CD, 0%; in the assay with PIK3CG it was 0%; with PIK4CB it was 0%. The “%Inh” value in the assay with PIKFYVE is recorded as 12%; with PIM1, 35%; with PIM2, 0%; with PIM3 it was 0%; with PIP5K1A it was 0%; with PIP5K1C it was 22%. Besides, the “%Inh” value in the assay with PIP5K2B turned out to be 39%; in the assay with PIP5K2C, 3%; in the assay on PKAC-alpha, 99.4%; with PKAC-beta it was 98.8%; in the assay with PKMYT1, 10%; in the assay with PKN1 it was 12%. Moreover, the “%Inh” value in the assay with PKN2 was 79%; with PLK1 it was 0%.

For `NC(=O)c1cc(-c2ccccc2)cc2c(C3CCNCC3)c[nH]c12` [GSK301362], the “%Inh” value in the assay on PIK3C2G is recorded as 0%; in the assay on PIK3CA, 0%; in the assay with PIK3CB, 0%; in the assay with PIK3CD, 6%; in the assay on PIK3CG, 2%; in the assay with PIK4CB it was 0%. For the same compound, the “%Inh” value in the assay on PIKFYVE is on record as 0%; in the assay on PIM1, 17%; in the assay on PIM2, 0%; with PIM3, 7%; with PIP5K1A, 0%; in the assay on PIP5K1C, 33%. Moreover, the “%Inh” value in the assay with PIP5K2B worked out at 14%; in the assay with PIP5K2C, 75%; in the assay with PKAC-alpha it was 0%; with PKAC-beta it was 11%; in the assay with PKMYT1, 17%; with PKN1, 50%. The “%Inh” value in the assay with PKN2 was 0%; with PLK1, 10%.
